The target in assay [1] is human Matrix Metalloproteinase-3 (MMP3), MMP3 (gene 4314) (UniProt P08254). The experiment in a line: NVS_ENZ_hMMP3: NovaScreen (NVS) Enzymatic Assay for human Matrix Metalloproteinase-3 (MMP3) (AID 2283185). The gist of the method: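 Fluorescent substrate turnover by recombinant MMP3 read after 1 h, signal loss scored against DMSO. Compounds first run in duplicate at 25 uM single dose, then actives confirmed by concentration series.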

Assay [2] concerns the target Glycogen synthase kinase-3 beta (Homo sapiens) (UniProt P49841). The assay is described as follows: NVS_ENZ_hGSK3b: NovaScreen (NVS) Enzymatic Assay for human Glycogen Synthase Kinase-3 beta (GSK3b) (AID 2283165). In short, it runs like this:
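Recombinant enzyme with specific fluorescent substrate, 1 h, product separated by electrophoretic mobility shift. Primary duplicate screen at 25 uM; actives (e.g. 30% inhibition) followed in singleton concentration-response to 50 uM. Signal loss fitted versus DMSO.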

For assay [3], the target named is human MAP Kinase-Activated Protein Kinase 2 (MAPKAPK2), MAPKAPK2 (gene 9261) (UniProt P49137). The experiment in a line: NVS_ENZ_hMAPKAPK2: NovaScreen (NVS) Enzymatic Assay for human MAP Kinase-Activated Protein Kinase 2 (MAPKAPK2) (AID 2283178). In short, it runs like this:
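Chemicals screened in duplicate at 25 uM, then to 50 uM top concentration in concentration-response, against recombinant human MAPKAPK2; substrate conversion read 1 hr post-dosing by fluorescence after electrophoretic mobility-shift separation, loss-of-signal relative to DMSO.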

Assay [4] deals with human Mitogen- and Stress-activated Protein Kinase-1 (Msk1), RPS6KA5 (gene 9252) (UniProt O75582). The assay is described as follows: NVS_ENZ_hMsk1: NovaScreen (NVS) Enzymatic Assay for human Mitogen- and Stress-activated Protein Kinase-1 (Msk1) (AID 2283187). In short, it runs like this: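 Chemicals first run in duplicate at 25 uM, with actives followed up in singleton concentration series to 50 uM maximum. Enzyme activity came from substrate/product mobility-shift separation with fluorescence detection after 1 h incubation of the recombinant protein.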
human Mitogen- and Stress-activated Protein Kinase-1 (Msk1), RPS6KA5 (gene 9252), sequence (O75582 whole entry, looked up): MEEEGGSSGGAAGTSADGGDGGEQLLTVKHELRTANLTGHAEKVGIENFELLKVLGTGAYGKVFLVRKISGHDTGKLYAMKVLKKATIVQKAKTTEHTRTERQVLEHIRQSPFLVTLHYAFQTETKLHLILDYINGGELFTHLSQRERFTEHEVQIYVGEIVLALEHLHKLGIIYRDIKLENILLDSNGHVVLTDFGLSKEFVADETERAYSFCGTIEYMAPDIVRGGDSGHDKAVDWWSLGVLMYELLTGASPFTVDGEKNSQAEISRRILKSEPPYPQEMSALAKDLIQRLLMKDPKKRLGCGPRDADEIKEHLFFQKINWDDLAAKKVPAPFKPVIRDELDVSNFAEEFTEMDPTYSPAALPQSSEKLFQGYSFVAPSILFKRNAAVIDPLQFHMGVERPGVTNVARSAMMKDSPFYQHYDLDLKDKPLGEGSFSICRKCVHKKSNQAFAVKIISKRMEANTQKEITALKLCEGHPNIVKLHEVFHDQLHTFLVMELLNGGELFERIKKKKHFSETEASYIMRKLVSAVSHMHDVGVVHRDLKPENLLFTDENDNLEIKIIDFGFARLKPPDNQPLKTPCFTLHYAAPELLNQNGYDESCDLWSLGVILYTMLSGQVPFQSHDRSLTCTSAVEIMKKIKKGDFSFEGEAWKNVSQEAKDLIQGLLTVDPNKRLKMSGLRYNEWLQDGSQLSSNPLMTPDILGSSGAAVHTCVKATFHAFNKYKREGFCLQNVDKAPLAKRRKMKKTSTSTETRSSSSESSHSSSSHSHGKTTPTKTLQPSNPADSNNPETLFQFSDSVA

Assay [5] deals with cAMP-dependent protein kinase catalytic subunit alpha (Homo sapiens) (UniProt P17612). The experiment in a line: NVS_ENZ_hPKA: NovaScreen (NVS) Enzymatic Assay for human Protein Kinase A (PKA) (AID 2283192). The gist of the method: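 Cell-free kinase activity read by fluorescence after mobility-shift separation of substrate and product, 1 h post-dosing. Single-concentration duplicate screen (25 uM) preceded singleton concentration series (top 50 uM); loss of signal versus DMSO.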

Assay [6] addresses Mitogen-activated protein kinase 3 (Homo sapiens) (UniProt P27361). The assay is described as follows: NVS_ENZ_hMAPK3: NovaScreen (NVS) Enzymatic Assay for human Mitogen-Activated Protein Kinase 3 (MAPK 3) (AID 2283177). The gist of the method: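 Chemicals were first tested in duplicate at 25 uM, with hits re-run as concentration series (max 50 uM). Recombinant enzyme activity, measured 1 h post-dose in a cell-free format, was read by fluorescence/mobility shift relative to DMSO.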

The target in assay [7] is human Phosphodiesterase 4A1 (PDE4A1), PDE4A (gene 5141) (UniProt P27815). The experiment in a line: NVS_ENZ_hPDE4A1: NovaScreen (NVS) Enzymatic Assay for human Phosphodiesterase 4A1 (PDE4A1) (AID 2283191). In short, it runs like this: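 Fluorescent substrate turnover by recombinant PDE4A1 read after 1 h by mobility-shift separation. Primary duplicate screen at 25 uM; hits retested in concentration series with a 50 uM maximum, relative to DMSO.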
human Phosphodiesterase 4A1 (PDE4A1), PDE4A (gene 5141), sequence (P27815 whole entry, looked up): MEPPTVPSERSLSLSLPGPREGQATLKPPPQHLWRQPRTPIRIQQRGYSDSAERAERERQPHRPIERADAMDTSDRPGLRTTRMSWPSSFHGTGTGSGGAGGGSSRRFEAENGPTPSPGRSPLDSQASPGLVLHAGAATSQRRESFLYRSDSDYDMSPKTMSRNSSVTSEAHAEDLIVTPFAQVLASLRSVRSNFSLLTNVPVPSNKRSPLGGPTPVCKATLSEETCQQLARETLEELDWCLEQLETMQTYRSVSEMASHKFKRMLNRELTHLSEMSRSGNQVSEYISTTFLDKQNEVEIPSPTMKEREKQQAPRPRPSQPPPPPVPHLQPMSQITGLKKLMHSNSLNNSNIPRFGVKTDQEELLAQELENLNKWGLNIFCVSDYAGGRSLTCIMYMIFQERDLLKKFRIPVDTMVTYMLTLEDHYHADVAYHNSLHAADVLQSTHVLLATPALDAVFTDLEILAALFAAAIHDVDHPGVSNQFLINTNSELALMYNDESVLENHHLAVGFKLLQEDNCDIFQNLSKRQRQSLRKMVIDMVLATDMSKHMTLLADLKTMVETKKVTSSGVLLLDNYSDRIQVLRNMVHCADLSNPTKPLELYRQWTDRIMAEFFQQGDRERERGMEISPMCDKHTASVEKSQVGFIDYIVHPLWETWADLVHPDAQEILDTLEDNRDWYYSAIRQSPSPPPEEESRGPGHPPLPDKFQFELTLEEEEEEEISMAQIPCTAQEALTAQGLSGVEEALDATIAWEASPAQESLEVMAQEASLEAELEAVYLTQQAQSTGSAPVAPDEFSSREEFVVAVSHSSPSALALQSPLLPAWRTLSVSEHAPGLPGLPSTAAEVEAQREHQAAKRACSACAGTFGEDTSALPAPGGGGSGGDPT

Assay [8] has as its target human Matrix Metalloproteinase-2 (MMP2), MMP2 (gene 4313) (UniProt P08253). The experiment in a line: NVS_ENZ_hMMP2: NovaScreen (NVS) Enzymatic Assay for human Matrix Metalloproteinase-2 (MMP2) (AID 2283184). The gist of the method: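 Compounds first screened in duplicate at a single 25 uM, with actives followed up in concentration series. Recombinant human MMP2 cleaves a fluorogenic substrate; fluorescence taken at 1 h, inhibition fitted relative to DMSO.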

Assay [9] deals with human Matrix Metalloproteinase-9 (MMP9), MMP9 (gene 4318) (UniProt P14780). The assay is described as follows: NVS_ENZ_hMMP9: NovaScreen (NVS) Enzymatic Assay for human Matrix Metalloproteinase-9 (MMP9) (AID 2283190).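 Further: cell-free recombinant MMP9 protease activity read by fluorescent substrate signal; active means inhibition seen as loss of fluorescence signal versus DMSO.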 The gist of the method:
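Cell-free recombinant MMP9 enzyme activity measured by fluorescence intensity 1 h after dosing. Primary screen in duplicate at 25 uM, actives followed in concentration series; loss of signal relative to DMSO.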

The target of assay [10] is human Janus Kinase 2 (Jak2), JAK2 (gene 3717) (UniProt O60674). The experiment in a line: NVS_ENZ_hJak2: NovaScreen (NVS) Enzymatic Assay for human Janus Kinase 2 (Jak2) (AID 2283169). In short, it runs like this:
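Single-point duplicate screen at 25 uM, with hits run in concentration series to a 50 uM top dose. Substrate-product separation by mobility shift with fluorescence detection, 1 h post-dosing; DMSO baseline.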

Assay [11] has as its target human IkappaB Kinase alpha (IKKa), CHUK (gene 1147) (UniProt O15111). The experiment in a line: NVS_ENZ_hIKKa: NovaScreen (NVS) Enzymatic Assay for human IkappaB Kinase alpha (IKKa) (AID 2283167). The gist of the method: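 Compounds first run in duplicate at 25 uM, those meeting threshold (e.g. 30% inhibition) retested to maximum 50 uM. Enzyme activity of recombinant IKKa measured by fluorescence with electrophoretic mobility shift separation, 1 hour post-dosing, DMSO baseline.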

The target of assay [12] is human Phosphodiesterase 5 (PDE5), PDE5A (gene 8654) (UniProt O76074). The assay is described as follows: NVS_ENZ_hPDE5: NovaScreen (NVS) Enzymatic Assay for human Phosphodiesterase 5 (PDE5) (AID 2283194). In short, it runs like this:
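Screening began in duplicate at 25 uM, with actives taken into concentration-response. Enzyme activity of recombinant PDE5 toward its substrate was measured at 1 h by fluorescence mobility-shift detection, relative to DMSO controls.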

Assay [13] concerns the target human Matrix Metalloproteinase-7 (MMP7), MMP7 (gene 4316) (UniProt P09237). The assay is described as follows: NVS_ENZ_hMMP7: NovaScreen (NVS) Enzymatic Assay for human Matrix Metalloproteinase-7 (MMP7) (AID 2283183). The gist of the method: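 Compounds first tested at 25 uM in duplicate, then at up to 50 uM in concentration series if active. Protease activity measured by fluorescence intensity 1 h after dosing, with fitting relative to DMSO.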

The target in assay [14] is human Mitogen-Activated Protein Kinase 1 (MAPK 1), MAPK1 (gene 5594) (UniProt P28482). The assay is described as follows: NVS_ENZ_hMAPK1: NovaScreen (NVS) Enzymatic Assay for human Mitogen-Activated Protein Kinase 1 (MAPK 1) (AID 2283175). The gist of the method:
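Cell-free recombinant human MAPK1 enzymatic assay, fluorescence/electrophoretic mobility shift read at 1 h; loss of signal vs DMSO. Primary screen in duplicate at 25 uM; actives (e.g. ≥30% inhibition) run as concentration-response up to 50 uM.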

The target of assay [15] is human p21 Activated Kinase 4 (PAK4), PAK4 (gene 10298) (UniProt O96013). The assay is described as follows: NVS_ENZ_hPAK4: NovaScreen (NVS) Enzymatic Assay for human p21 Activated Kinase 4 (PAK4) (AID 2283189). In short, it runs like this: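 Extracted PAK4 enzyme activity read by fluorescence with mobility-shift separation 1 h after chemical addition. Duplicate single-concentration screen at 25 uM, DMSO as negative control.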
human p21 Activated Kinase 4 (PAK4), PAK4 (gene 10298), sequence (O96013 whole entry, looked up): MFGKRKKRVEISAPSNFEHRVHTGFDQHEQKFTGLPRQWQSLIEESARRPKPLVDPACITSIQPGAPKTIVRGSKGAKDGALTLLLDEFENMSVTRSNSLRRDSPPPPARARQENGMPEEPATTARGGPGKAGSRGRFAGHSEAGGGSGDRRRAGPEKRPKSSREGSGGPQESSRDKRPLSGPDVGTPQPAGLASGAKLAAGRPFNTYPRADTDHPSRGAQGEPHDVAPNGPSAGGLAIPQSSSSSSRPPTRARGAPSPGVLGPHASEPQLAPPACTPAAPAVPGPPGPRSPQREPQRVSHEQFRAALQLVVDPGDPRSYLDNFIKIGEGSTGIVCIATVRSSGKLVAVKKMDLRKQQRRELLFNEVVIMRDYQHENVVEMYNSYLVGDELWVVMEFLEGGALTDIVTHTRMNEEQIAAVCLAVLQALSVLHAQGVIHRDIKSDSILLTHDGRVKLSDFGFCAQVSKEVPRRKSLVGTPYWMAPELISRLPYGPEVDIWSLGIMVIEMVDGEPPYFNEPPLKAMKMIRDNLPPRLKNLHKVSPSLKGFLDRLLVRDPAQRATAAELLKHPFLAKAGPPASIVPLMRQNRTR

Assay [16] deals with human Phosphodiesterase 10 (PDE10), PDE10A (gene 10846) (UniProt Q9Y233). The experiment in a line: NVS_ENZ_hPDE10: NovaScreen (NVS) Enzymatic Assay for human Phosphodiesterase 10 (PDE10) (AID 2283195). In short, it runs like this:
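Fluorescence readout after mobility-shift separation of substrate and product, 1 h reaction with recombinant human enzyme. Single-concentration duplicates at 25 uM, then concentration-response up to 50 uM for chemicals reaching threshold; DMSO baseline.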

The values that follow come from PubChem BioAssay (EPA / NIEHS).

Structures are written as SMILES. Inconclusive results are not listed. Some compounds were tested as several samples or in several runs, with calls that do not always agree. Calls of active or inactive are those of the source. How the source made its calls: active means hit-call score of the fitted dose curve at least 0.9, where 1 is the maximum; inconclusive means response in the unintended direction; inactive means score below 0.9.

human Matrix Metalloproteinase-3 (MMP3), MMP3 (gene 4314), sequence (P08254 whole entry, looked up): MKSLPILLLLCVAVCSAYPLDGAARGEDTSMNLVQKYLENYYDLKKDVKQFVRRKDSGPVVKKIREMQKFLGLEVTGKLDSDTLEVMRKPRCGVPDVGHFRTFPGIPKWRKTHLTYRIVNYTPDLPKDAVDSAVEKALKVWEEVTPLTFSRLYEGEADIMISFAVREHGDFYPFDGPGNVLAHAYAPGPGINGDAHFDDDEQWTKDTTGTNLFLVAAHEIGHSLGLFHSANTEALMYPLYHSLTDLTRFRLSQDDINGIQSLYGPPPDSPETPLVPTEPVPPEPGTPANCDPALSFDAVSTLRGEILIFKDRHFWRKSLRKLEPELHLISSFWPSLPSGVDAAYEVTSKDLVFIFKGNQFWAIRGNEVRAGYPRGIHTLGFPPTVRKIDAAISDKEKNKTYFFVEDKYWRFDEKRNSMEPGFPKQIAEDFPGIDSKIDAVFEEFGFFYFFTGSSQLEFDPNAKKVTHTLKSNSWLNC
human IkappaB Kinase alpha (IKKa), CHUK (gene 1147), sequence (O15111 whole entry, looked up): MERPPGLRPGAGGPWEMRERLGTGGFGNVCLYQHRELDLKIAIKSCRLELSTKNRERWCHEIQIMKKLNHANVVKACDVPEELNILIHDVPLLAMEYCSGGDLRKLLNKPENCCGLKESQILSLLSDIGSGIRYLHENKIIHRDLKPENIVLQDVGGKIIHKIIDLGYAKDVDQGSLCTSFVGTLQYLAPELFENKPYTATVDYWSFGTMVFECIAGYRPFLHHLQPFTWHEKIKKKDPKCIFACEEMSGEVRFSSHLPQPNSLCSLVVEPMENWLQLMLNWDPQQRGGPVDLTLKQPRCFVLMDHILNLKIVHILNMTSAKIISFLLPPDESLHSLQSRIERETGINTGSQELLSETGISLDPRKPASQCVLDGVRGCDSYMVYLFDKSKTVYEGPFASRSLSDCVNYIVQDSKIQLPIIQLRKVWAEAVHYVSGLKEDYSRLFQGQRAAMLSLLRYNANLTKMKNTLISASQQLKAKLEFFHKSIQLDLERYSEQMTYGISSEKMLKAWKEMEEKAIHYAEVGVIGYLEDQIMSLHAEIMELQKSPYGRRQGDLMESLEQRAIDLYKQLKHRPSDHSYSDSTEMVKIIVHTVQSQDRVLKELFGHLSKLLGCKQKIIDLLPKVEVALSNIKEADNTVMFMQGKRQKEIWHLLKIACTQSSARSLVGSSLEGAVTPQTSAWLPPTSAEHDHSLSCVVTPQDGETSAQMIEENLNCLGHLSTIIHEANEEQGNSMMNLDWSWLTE
human Matrix Metalloproteinase-7 (MMP7), MMP7 (gene 4316), sequence (P09237 whole entry, looked up): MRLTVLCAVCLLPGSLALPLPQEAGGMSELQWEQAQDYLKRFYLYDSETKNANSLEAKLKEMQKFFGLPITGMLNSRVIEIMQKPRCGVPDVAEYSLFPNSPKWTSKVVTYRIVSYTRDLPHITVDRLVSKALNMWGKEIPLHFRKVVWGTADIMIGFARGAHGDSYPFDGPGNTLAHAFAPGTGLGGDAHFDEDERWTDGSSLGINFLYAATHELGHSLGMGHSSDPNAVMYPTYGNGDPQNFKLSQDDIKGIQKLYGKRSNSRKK
Mitogen-activated protein kinase 3 (Homo sapiens), sequence (P27361 whole entry, looked up): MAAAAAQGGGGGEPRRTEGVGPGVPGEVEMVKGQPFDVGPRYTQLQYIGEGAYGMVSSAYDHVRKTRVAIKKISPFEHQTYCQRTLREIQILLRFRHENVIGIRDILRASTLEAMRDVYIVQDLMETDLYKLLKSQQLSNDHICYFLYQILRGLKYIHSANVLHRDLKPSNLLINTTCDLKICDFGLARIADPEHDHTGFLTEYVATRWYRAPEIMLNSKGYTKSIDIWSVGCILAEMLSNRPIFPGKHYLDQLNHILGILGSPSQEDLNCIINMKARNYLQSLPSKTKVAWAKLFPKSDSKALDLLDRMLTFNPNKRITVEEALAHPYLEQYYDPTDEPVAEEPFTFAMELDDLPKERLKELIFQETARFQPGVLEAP
human Matrix Metalloproteinase-9 (MMP9), MMP9 (gene 4318), sequence (P14780 whole entry, looked up): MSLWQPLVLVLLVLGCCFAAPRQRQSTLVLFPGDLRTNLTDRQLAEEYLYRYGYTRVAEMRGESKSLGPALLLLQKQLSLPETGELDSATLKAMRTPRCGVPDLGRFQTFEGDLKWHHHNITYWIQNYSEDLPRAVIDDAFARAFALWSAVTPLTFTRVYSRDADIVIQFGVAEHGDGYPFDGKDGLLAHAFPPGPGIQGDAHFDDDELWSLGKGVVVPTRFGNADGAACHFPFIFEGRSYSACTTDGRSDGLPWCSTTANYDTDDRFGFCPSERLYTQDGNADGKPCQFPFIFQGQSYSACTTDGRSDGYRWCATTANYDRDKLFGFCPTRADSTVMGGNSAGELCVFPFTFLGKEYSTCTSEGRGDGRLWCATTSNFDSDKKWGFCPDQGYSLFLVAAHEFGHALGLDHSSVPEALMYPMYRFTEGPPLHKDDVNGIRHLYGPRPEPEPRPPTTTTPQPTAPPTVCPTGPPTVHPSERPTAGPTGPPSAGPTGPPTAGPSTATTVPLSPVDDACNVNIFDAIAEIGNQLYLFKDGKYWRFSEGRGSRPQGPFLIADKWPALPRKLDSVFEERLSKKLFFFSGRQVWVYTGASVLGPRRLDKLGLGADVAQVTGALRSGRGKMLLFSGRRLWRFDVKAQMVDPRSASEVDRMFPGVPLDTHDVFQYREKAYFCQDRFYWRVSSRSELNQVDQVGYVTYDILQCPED

For the compound `CCOP(=S)(OCC)OC(Cl)C(Cl)(Cl)Cl` (centres undefined), the call in [1] was inactive.
For the compound `Nc1c(Cl)cc([N+](=O)[O-])cc1Cl`, the compound was called inactive in assay [2], in assay [3], in [1], in [4] and in assay [5].
One may read the AC50 as the concentration giving half of the maximal activity seen. Consider `COc1ccc(C(=CC(=O)N2CCOCC2)c2ccc(Cl)cc2)cc1OC`, for which the call in assay [6] was inactive. Besides, the AC50 in assay [7] was 0.0383 µM (active).
In the case of `CCOC(=O)CC(SP(=O)(OC)OC)C(=O)OCC` (centres undefined), the compound was classed as inactive in assay [8] and in assay [9].
For `Cc1cc(C2CC2)nc(Nc2ccccc2)n1`, the compound was called inactive in assay [10], in assay [1] and in assay [7].
As for `CC(C)N(C(=O)SCC(Cl)=C(Cl)Cl)C(C)C`, the compound was classed as inactive in assay [11].
With `C[Si](Cn1cncn1)(c1ccc(F)cc1)c1ccc(F)cc1`, the AC50 in assay [7] is 7.33 µM (active). In addition, in assay [12], the result was inactive.
Turning to `CCC(=O)Nc1ccc(Cl)c(Cl)c1`, the AC50 in [7] is 25 µM (active).
As for `CCOP(=S)(OCC)Oc1cc(C)nc(C(C)C)n1`, the outcome in assay [13] and in assay [7] was inactive.
`COc1cccc(C(=O)NN(C(=O)c2cc(C)cc(C)c2)C(C)(C)C)c1C`: the compound was called inactive in [11].
In the case of `CCOP(=S)(OCC)Oc1ccc([N+](=O)[O-])cc1`, the outcome in [7] was inactive.
As for `CN(C)[C@@H]1C(=O)C(C(N)=O)=C(O)[C@@]2(O)C(=O)C3=C(O)c4c(O)cccc4[C@@](C)(O)[C@H]3[C@H](O)[C@@H]12`, the AC50 in [14] is 15 µM (active); in [6] it was 19.1 µM (active); in [15] it was 9.28 µM (active); in assay [7], 23.1 µM (active); in [12] it was 6.97 µM (active). Also, the result in [6], in [13], in [15] and in [16] was inactive.
As for `CCC(CC)Nc1c([N+](=O)[O-])cc(C)c(C)c1[N+](=O)[O-]`, in assay [11], the compound was called inactive.
As for `CNC(=O)Oc1cccc2c1OC(C)(C)O2`, the AC50 in assay [13] was 6.07 µM (active).
On to `CCCOCC(=Nc1ccc(Cl)cc1C(F)(F)F)n1ccnc1`, for which the compound was classed as inactive in assay [9] and in assay [7].
